Bioassay records: PubChem BioAssay, several laboratories
The list is not random: actives were taken first. Their share in the collection is about 1.8%.
SUMO Mot1 rescue = inhibitors of SUMOylation pathway: yeast Mot1-301 growth rescue. S. cerevisiae Mot1-301 growth rescue, ATP luminescence, 38.5C; percent above DMSO median, 100 means doubled. growth rescue, % at 18.8 µM. 320,000 tested, 1% active;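 active = every valid replicate shows activation above 250% relative to neutral control wells; inactive = the rest, any valid replicate at or below 250%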;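 also: OY570 slx delta 5 strain wells were the positive control but not used for scaling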
NALP3 yeast inh = inhibitors of NALP3 inflammasome in yeast; Yeast reconstituted NLRP3/ASC/caspase-1, beta-gal luminescence, 24 h; inhibition, % at 10 µM; 330,000 tested, 0.39% active;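 active = inhibition of 50% or more; inactive = inhibition below 50%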;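 also: plate controls were induced DMSO wells for no effect and uninduced yeast grown without galactose for full effect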
NALP1 inh = blocks the NALP1 inflammasome reconstituted in yeast; inhibition, % at 10 µM; S. cerevisiae NALP1/ASC/caspase-1 growth, X-gal OD620, 72 h; 280,000 tested, 0.61% active; in the data active = inhibition mostly above about 24%, no sharp cut-off; inactive = mostly below about 32%
PolyA inhibitor = blocks polyadenylation in yeast reporter cells. S. cerevisiae SKY197-pL101 polyadenylation reporter, beta-gal luminescence; efflux-impaired pdr1/pdr3 knockout yeast; score 100 = 6 SD above DMSO. 300,000 tested, 0.02% active. activity score, % at 12 µM;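 active = lowest replicate activity score at least 50, where 100 means six control SD above control mean; inconclusive = lowest score under 50 but half or more replicates reach 50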;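 also: yeast exposed to compound for 9 h at 30 °C; higher score means more reporter readthrough which indicates perturbed polyadenylation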
An asterisk follows results filed as active; ? = inconclusive; . = no result given.

SMILES | SUMO Mot1 rescue | NALP3 yeast inh | NALP1 inh | PolyA inhibitor
CC(C)C[C@H](NC(=O)c1[nH]cnc1C(=O)Nc1ccc(CNC(=O)OC(C)(C)C)cc1)C(=O)OCc1ccccc1 | 325* | 15 | . | -3
CCSCc1nnc(SCC(=O)Nc2nc(C)cs2)n1C | 5 | 7 | 41* | 20
CC(C)n1cnc2cc(NC(=O)c3ccco3)ccc21 | -11 | 2 | 0 | 15
O=C(c1c[nH]c2ccccc12)C(O)C(c1ccccc1)N1CCOCC1 (stereo unspecified) | 19 | -8 | -7 | 3
CCCS(=O)(=O)C(=C1NCCO1)S(=O)(=O)CCC | 351* | -11 | 29 | -12
CN1CCCC(OC(=O)c2cc(Br)ccc2Cl)C1 (stereo unspecified) | 260* | 8 | -7 | -4
O=c1[nH][nH]c(-c2ccccc2O)c1C(C[N+](=O)[O-])c1ccc(Cl)cc1Cl (stereo unspecified) | 269* | 16 | 70* | -5
CCOc1ccc(Cl)cc1S(=O)(=O)N1CCN(c2ccc(C)c(C)c2)CC1 | -8 | 17 | 6 | -11
N#CC1(C#N)C2=C(CCCC2)NC(c2ccccc2)C1(C#N)C#N (stereo unspecified) | 5 | -3 | -3 | 159*
CC1(C)C(=O)Nc2ccccc2N1C(=O)CN1C(=O)NC(CCc2ccccc2)C1=O (stereo unspecified) | 345* | 3 | 11 | 18
COc1cnc(-c2cccc(C(F)(F)F)c2)[nH]c1=O | -8 | 7 | 1 | 4
N#C[C@H]1C(O)C(O)c2ccccc2N1C(=O)c1ccccc1 (stereo partly specified) | 716* | 19 | . | -6
O=C(c1c(Cl)cccc1Cl)N1CCN(c2ccccn2)CC1 | -4 | 27 | -6 | -5
Brc1cccc(-c2n[nH]c(-c3ccccc3)n2)c1 | 49 | 23 | 29* | -13
CCN1C(=O)c2ccc(C(=O)NCc3ccco3)cc2C1=O | -7 | 12 | 31* | ?
COc1ccc(C(=O)NC(=S)N2CCC(C)CC2)cc1 | 6 | 1 | -4 | -1
COc1ccccc1-n1cnc2cc(NC(=O)c3ccco3)ccc21 | -32 | 34 | -2 | 29
COc1ccc(S(=O)(=O)N2CCN(C(=O)CN3C(=O)NC4(CCCC4)C3=O)CC2)cc1 | -6 | 8 | 10 | 4
N#CCc1ccc(Oc2ncccn2)cc1 | 356* | 10 | -4 | -19
CCOc1ccc(CNc2ccc(CNc3ncn[nH]3)cc2)cc1 | 342* | -10 | 15 | -6
CCOc1cc(C(=O)Nn2cnnc2)cc(OCC)c1OCC | 2 | 8 | -5 | 1
Nc1nc(N)c(Cc2ccc(Cl)cc2Cl)c(N)n1 | -1 | -4 | 11 | -8
O=C(C1=C[C@H](c2ccc3c(c2)OCO3)C[C@H](OCc2ccc(CO)cc2)O1)N1CCCCCCC1 | 131 | 19 | -1 | -6
CC(=O)c1c(-c2ccccc2)c2cc(Cl)ccc2[nH]c1=O | -8 | 3 | 30* | -1
CCCn1c(Nc2nc3ccccc3n2C)nc2ccccc21 | 5 | 9 | 30* | 13
SMILES | SUMO Mot1 rescue | NALP3 yeast inh | NALP1 inh | PolyA inhibitor
COc1nc(OC)nc(N2CCC(C(=O)NC3CC3)CC2)n1 | 0 | 19 | -3 | 9
CC(C)c1ccc(/C=C2\CC/C(=C\C=N\N(C)C)C2=O)cc1 | 5 | 7 | 44* | 3
Cc1ccc(C(=O)OCC(=O)NC(=O)c2cccn2C)cc1[N+](=O)[O-] | -5 | 3 | -11 | 0
CCOc1ccc(CSC(=N)N)cc1Cl | 2 | 5 | 3 | 16
O=c1[nH]cc(F)c(=O)[nH]1 | 24 | . | 116* | 0
COc1ccccc1NC(c1cccnc1)c1ccc2cccnc2c1O (stereo unspecified) | -14 | 7 | 20 | 25
CC1CCCN(C(=O)CSc2nc3ncccc3[nH]2)C1 (stereo unspecified) | -6 | 10 | -7 | -17
Cc1ccc(CN2CC(C(=O)N(C)CC(=O)Nc3cccc(F)c3)CC2=O)cc1 (stereo unspecified) | -10 | 0 | 2 | 6
CNC(=S)N/N=C/c1ccccc1Cl | -9 | 10 | 22 | 12
O=C(COc1ccc2cc(-c3ccccc3)c(=O)oc2c1)NCC1CCC(C(=O)O)CC1 (stereo unspecified) | 988* | 11 | 7 | -13
COc1ccc([N+](=O)[O-])cc1N(CC(=O)N1CCCC1)S(C)(=O)=O | 355* | 12 | 31 | -9
O=C1C=C(c2ccccc2)OC(c2ccccc2)O1 (stereo unspecified) | 41 | 1 | 41* | -13
Nc1ccc2nc(SCC(=O)N3CCOCC3)sc2c1 | -19 | 14 | 40* | -1
CCC1(c2ccccc2)ON(c2c(Br)cccc2Br)C1=O (stereo unspecified) | 718* | 13 | . | .
CC(=O)[C@H]1CC[C@H]2[C@@H]3CC=C4C[C@@H](O)CC[C@]4(C)[C@H]3CC[C@]12C | 110 | 47 | . | .
CC(OC(=O)C1=COCCO1)C(=O)Nc1ccc(Oc2ccccc2)cc1 (stereo unspecified) | 288 | 24 | 36* | -6
COc1ccccc1OCC(=O)NCCSCc1ccc(Cl)cc1 | 10 | 21 | 64* | -40
Cc1ccc(C)c(NC(=O)CCN2CC(C)CC(C)C2)c1 (stereo unspecified) | 2 | 25 | 38* | 2
COc1ncccc1C(=O)NC1CCCc2c1cnn2-c1ccc(C)c(C)c1 (stereo unspecified) | -20 | -53 | 12 | -10
CCCCCCCCCCn1c2c(c(=N)c3c1CCC3)CCC2 | -41 | 43 | 34* | -2
O=C(/C=C/c1ccc(Cl)cc1)Nc1ccc(CN2CCOCC2)cc1 | 25 | 9 | 20 | -8
c1cn2cc(CSC3CCCCC3)nc2s1 | -3 | 27 | 36* | 4
Cc1ccc(-c2nnn(CC(=O)N(c3cccc(F)c3)C(C(=O)NC3CCCC3)c3ccncc3)n2)o1 (stereo unspecified) | 4 | 14 | 35* | -2
COc1ccc(NC(=O)c2cc(-c3cccnc3)nc3ccc(C)cc23)cc1OC | . | . | 34* | .
Cc1cc(N2CCC(C(=O)Nc3ccc(F)cc3)CC2)nc(-c2ccccc2)n1 | 7 | 46 | 24 | -7
SMILES | SUMO Mot1 rescue | NALP3 yeast inh | NALP1 inh | PolyA inhibitor
Nc1ccc2nc(SCC(=O)N3CCN(c4ccccc4)CC3)sc2c1 | 219 | 18 | . | -7
CCCCN(Cc1ccccc1)C(=O)C1CCN(S(=O)(=O)c2c(C)noc2C)CC1 | -7 | 4 | 37* | 11
O=C(CCNS(=O)(=O)c1ccc(Cl)cc1)N1CCN(c2ccccn2)CC1 | 269* | 10 | -4 | 1
NC(=O)C1=C[C@@H](c2ccc(Br)cc2)C[C@@H](OCc2ccc(CO)cc2)O1 | -19 | 16 | -2 | -5
Cc1ccc(S(=O)(=O)CCC(=O)Nc2ccc3nc(C)sc3c2)cc1 | -6 | 19 | 22 | 10
O=C(Nc1ccc(Oc2cccc(C(F)(F)F)c2)nc1)c1ccco1 | 342* | 29 | 12 | -11
COc1ccccc1NC(=O)c1ccc(Br)o1 | . | 6 | 28* | 0
CC1C/C(=C\c2cccnc2)C(=O)/C(=C/c2cccnc2)C1 (stereo unspecified) | -31 | . | 68* | .
